The values below come from PubChem BioAssay (EPA / NIEHS).

Records with an inconclusive call do not appear. The source made the active and inactive calls. How the source made its calls, unless noted: active means hit-call score of the fitted dose curve at least 0.9, where 1 is the maximum; inactive means score below 0.9.

Test [1] can be described thus: CCTE_Mundy_HCI_Cortical_Synap_Neur_Matur_NeuriteLength: CCTE's Synaptogenesis and Neurite Maturation Assay in rat cortical cells for Neurite Length, Mundy Lab (AID 2284214). An outline of the steps: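 Neurite length quantified by automated high-content imaging of MAP2, synaptophysin and Hoechst staining. Rat cortical cells received chemical from DIV 7 to DIV 12 […], glial growth arrested by AraC at DIV 5; DMSO baseline.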

Test [2] can be described thus: CCTE_Mundy_HCI_Cortical_Synap_Neur_Matur_SynapseCount: CCTE's Synaptogenesis and Neurite Maturation Assay in rat cortical cells for Synapse Count, Mundy Lab (AID 2284218). An outline of the steps:
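High-content imaging of synaptophysin puncta per MAP2-positive neuron (Hoechst nuclei) in rat cortical cells exposed DIV 7–12 after glial arrest with AraC at DIV 5; decrease relative to DMSO scored.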

A short description of test [3]: CCTE_Mundy_HCI_Cortical_Synap_Neur_Matur_NeuriteCount: CCTE's Synaptogenesis and Neurite Maturation Assay in rat cortical cells for Neurite Count, Mundy Lab (AID 2284222).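 Further: exposure from day 7 to day 12 in vitro with readout at day 12.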 An outline of the steps:
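In this multiplexed morphology readout, rat primary cortical neurons are fixed at DIV 12 following dosing at DIV 7 and stained for MAP2, synaptophysin and nuclei. High-content image analysis yields neurite count.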

Test [4] is described as follows: CCTE_Mundy_HCI_Cortical_Synap_Neur_Matur_CellBodySpotCount: CCTE's Synaptogenesis and Neurite Maturation Assay in rat cortical cells for Cell Body Spot Count, Mundy Lab (AID 2284223). An outline of the steps:
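High-content imaging counts synaptophysin puncta on neuronal cell bodies per neuron after MAP2/synaptophysin immunostaining. Rat primary cortical cells, glia arrested with AraC at DIV 5, were exposed DIV 7–12; signal decrease measured against DMSO.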

The nature of test [5]: CCTE_Mundy_HCI_hNP1_Pro_ResponderAvgInten: CCTE's Proliferation Assay in human neuroprogenitor cells, Mundy Lab (AID 2284224; active means hit-call score of the fitted dose curve at least 0.9, where 1 is the maximum;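 further: human neural progenitor cells hNP1 derived from WA09 embryonic stem cells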). An outline of the steps:
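Proliferation was scored as BrdU labelling intensity in human neural progenitors derived from WA09 embryonic cells, measured 26.25 hours after chemical dosing. Activity was fitted relative to DMSO.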

The nature of test [6]: UKN2_HCS_IMR90_cell_viability: Viability Assessment in the University of Konstanz (UKN) Leist Lab Neural Crest Cell Migration Assay in human induced IMR90 Pluripotent Stem Cells (UKN2) (AID 2284233).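 Further: cells exposed to compound for 24 h after a 24 h migration phase.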 An outline of the steps: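 After calcein-AM/Hoechst staining, viability is quantified by high-content fluorescence imaging, relative to DMSO, in iPSC (IMR90)-derived neural crest cells. Exposure lasts 24 h, starting after a 24 h migration period on PLO/laminin/fibronectin coating.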

A short description of test [7]: CCTE_Mundy_HCI_Cortical_NOG_NeuronCount: CCTE's Neurite Outgrowth Assay in rat cortical cells for Neuron Count, Mundy Lab (AID 2284236; active means hit-call score of the fitted dose curve at least 0.9, where 1 is the maximum;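 further: neurons counted by imaging betaIII-tubulin and Hoechst stained cortical cells; cells exposed to compound for about 48 hours before fixation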). An outline of the steps: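 Read-out: neuron number by high-content imaging of betaIII-tubulin (Alexa Fluor-488) and Hoechst-labelled rat primary cortical cells.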
Test [8] can be described thus: CCTE_Mundy_HCI_Cortical_NOG_BPCount: CCTE's Neurite Outgrowth Assay in rat cortical cells for Branch Point Count, Mundy Lab (AID 2284237). An outline of the steps:
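Measured 50.33 h after dosing, this morphology endpoint uses rat primary cortical cultures labelled for betaIII-tubulin. Branch points are quantified by high-content imaging, with DMSO as negative control and baseline.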

The nature of test [9]: CCTE_Mundy_HCI_hNP1_Casp3_7: CCTE's Caspase-Glo 3/7 Assay in human neuroprogenitor cells for Apoptosis, Mundy Lab (AID 2284240). An outline of the steps:
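Apoptosis is scored by activated caspase-3/7 luminescence in WA09-derived neural progenitor cells, measured 26.5 h after chemical dosing. Values represent gain of signal relative to DMSO vehicle.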

Test [10] is described as follows: CCTE_Mundy_HCI_Cortical_Synap_Neur_Matur_NeuronCount: CCTE's Synaptogenesis and Neurite Maturation Assay in rat cortical cells for Neuron Count, Mundy Lab (AID 2284242; active means hit-call score of the fitted dose curve at least 0.9, where 1 is the maximum;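 further: hits reduce neuron count versus DMSO baseline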). An outline of the steps: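 Neuron counts come from automated high-content imaging of Hoechst nuclei and MAP2/synaptophysin immunostaining at DIV 12, with loss of signal judged against DMSO. Cultures of rat cortical cells had glial growth arrested by AraC at DIV 5; chemical exposure began DIV 7.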

Test [11] in a line: IUF_NPC2c_oligodendrocyte_migration_120hr: Leibniz Research Institute for Environmental Medicine (IUF) 120-hour Neural Progenitor Cell Migration Assay for Oligodendrocyte Migration (NPC2c) (AID 2284297).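 Further: O4-positive oligodendrocyte migration distance divided by radial glia migration distance.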 An outline of the steps: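 Exposure runs 5 days from differentiation onset at 37C, seven concentrations plus solvent control, DMSO at most 0.1%, applied to primary hNPC spheres on laminin. After fixation, O4 immunostaining gives oligodendrocyte distance from the sphere core, relative to radial glia migration.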

A short description of test [12]: IUF_NPC2a_radial_glia_migration_120hr: Leibniz Research Institute for Environmental Medicine (IUF) 120-hour Neural Progenitor Cell Migration Assay for Radial Glia Migration (NPC2a) (AID 2284298). An outline of the steps: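 Migration distance in um, sphere core edge to migration-area edge, derived by nuclei-density algorithm from Hoechst images after 120 h compound exposure. Primary hNPC spheres differentiated on poly-D-lysine/laminin in N2 medium, 37C; medium half-replaced day 3.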

Test [13] is described as follows: IUF_NPC2b_neuronal_migration_120hr: Leibniz Research Institute for Environmental Medicine (IUF) 120-hour Neural Progenitor Cell Migration Assay for Neuron Migration (NPC2b) (AID 2284300). An outline of the steps:
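TUBB3-positive neurons are imaged after 120 h of differentiation, and their mean distance from the sphere edge is normalised to radial glia migration. Single 0.3 mm fetal hNPC spheres on poly-D-lysine/laminin received 7 compound concentrations, ≤0.1% DMSO, refreshed at day 3.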

Test [14] can be described thus: IUF_NPC3_neuronal_differentiation_120hr: Leibniz Research Institute for Environmental Medicine (IUF) 120-hour Neuronal Differentiation Assay (NPC3) (AID 2284301). An outline of the steps: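 Value is percent TUBB3-positive neurons among Hoechst-stained nuclei in the migration area, scored by trained CNN after 120 h differentiation. Primary hNPC spheres on poly-D-lysine/laminin, N2 medium, continuous dosing from day 0, half-refeed day 3; DMSO reference.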

A short description of test [15]: IUF_NPC4_neurite_length_120hr: Leibniz Research Institute for Environmental Medicine (IUF) 120-hour Neuronal Morphology Assay for Neurite Length (NPC4) (AID 2284302). An outline of the steps: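 Neurite length, the mean in um across TUBB3-stained neurons, is derived by skeletonization of high-content images after 120 h differentiation. Compound exposure, 7 concentrations plus solvent control, ran from plating of hNPC spheres on poly-D-lysine/laminin, with medium half-replaced on day 3.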

Test [16] is described as follows: IUF_NPC4_neurite_area_120hr: Leibniz Research Institute for Environmental Medicine (IUF) 120-hour Neuronal Morphology Assay for Neurite Area (NPC4) (AID 2284305; active means hit-call score of the fitted dose curve at least 0.9, where 1 is the maximum). An outline of the steps:
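Neurite area (pixels, nuclei excluded) of TUBB3-positive neurons from hNPC spheres differentiating 5 days under continuous exposure at 37 C, 5% CO2. High-content imaging; loss of signal versus DMSO control across 7 concentrations.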

The nature of test [17]: IUF_NPC2-5_cytotoxicity_72hr: Cytotoxicity Assessment at 72 hours in the Leibniz Research Institute for Environmental Medicine (IUF) Neural Progenitor Cell Migration and Differentiation Assay for Cytotoxicity (NPC2-5) (AID 2284306; active means hit-call score of the fitted dose curve at least 0.9, where 1 is the maximum;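 further: LDH release into supernatant measured by resorufin fluorescence marking membrane damage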). An outline of the steps:
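Membrane-integrity cytotoxicity at 72 h, read as LDH-driven resorufin fluorescence in supernatant. hNPC spheres from fetal cortex differentiate on coated plates in N2 medium, 37C, 5% CO2; seven serial compound concentrations plus solvent control (DMSO ≤0.1%).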

A short description of test [18]: IUF_NPC2-5_cytotoxicity_120hr: Cytotoxicity Assessment at 120 hours in the Leibniz Research Institute for Environmental Medicine (IUF) Neural Progenitor Cell Migration and Differentiation Assay (NPC2-5) (AID 2284307; active means hit-call score of the fitted dose curve at least 0.9, where 1 is the maximum). An outline of the steps: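 Membrane-integrity loss measured as LDH activity in medium supernatant via resazurin-to-resorufin fluorescence after 120 h exposure. hNPC spheres from GW 16-19 fetal cortex differentiated on poly-D-lysine/laminin, 37C, medium half-refreshed day 3; seven concentrations, DMSO max 0.1%.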

Test [19] in a line: IUF_NPC2-5_cell_number_120hr: Cell Number Assessment at 120 hours in the Leibniz Research Institute for Environmental Medicine (IUF) Neural Progenitor Cell Migration and Differentiation Assay (NPC2-5) (AID 2284308).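 Further: count of Hoechst-stained nuclei in migration zone around plated human neural progenitor spheres.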 An outline of the steps: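 Counting of all Hoechst-stained nuclei in the migration area at 120 h, versus DMSO control. Primary hNPC spheres differentiated on poly-D-lysine/laminin in N2 medium at 37C, dosed from day 0 (7 concentrations, DMSO ≤0.1%), half-refed day 3.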

Test [20] in a line: IUF_NPC2-5_viability_120hr: Viability Assessment at 120 hours in the Leibniz Research Institute for Environmental Medicine (IUF) Neural Progenitor Cell Migration and Differentiation Assay (NPC2-5) (AID 2284312). An outline of the steps: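 Alamar blue resorufin fluorescence read after 5 days of differentiation, with compound present from day 0 and replenished at day 3. Primary hNPC spheres on laminin-coated plates, 37C; seven concentrations plus solvent control, fitted against DMSO.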

A short description of test [21]: CCTE_Mundy_HCI_iCellGluta_NOG_NeuriteLength: CCTE's Neurite Outgrowth Assay in iCellGluta cells for Neurite Length, Mundy Lab (AID 2284318; active means hit-call score of the fitted dose curve at least 0.9, where 1 is the maximum). An outline of the steps: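 Automated high-content imaging of betaIII-tubulin (Alexa Fluor-488) and Hoechst-stained cells gave neurite length, normalized to the DMSO baseline.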
Test [22] is described as follows: IUF_NPC1_cytotoxicity_72hr: Cytotoxicity Assessment at 72 hours in the Leibniz Research Institute for Environmental Medicine (IUF) Neural Progenitor Cell Proliferation Assay (NPC1) (AID 2284332; active means hit-call score of the fitted dose curve at least 0.9, where 1 is the maximum;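 further: rising LDH signal means more cytotoxicity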). An outline of the steps: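 Cytotoxicity by LDH membrane-integrity assay on medium supernatants, fluorescence via resazurin reduction, after 3-day single exposure of primary hNPC spheres at 37C, pH 7.2-7.6 with growth factors. Fitted upward against baseline.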

A short description of test [23]: CCTE_Mundy_HCI_iCellGluta_NOG_NeuriteCount: CCTE's Neurite Outgrowth Assay in iCellGluta cells for Neurite Count, Mundy Lab (AID 2284342; active means hit-call score of the fitted dose curve at least 0.9, where 1 is the maximum;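 further: chemical exposure about 48 hours starting 2 hours after plating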).

As to `CCOP(=O)(OCC)OC(Cl)C(Cl)(Cl)Cl` (stereo not drawn), the compound was called inactive in test [1], in [2], in test [3], in test [4], in test [5] and in test [6]. The compound was classed as inactive in test [7], in [8], in test [9], in test [11], in test [12] and in test [13]. The call in [14], in test [15], in test [16], in [17], in test [18] and in [20] was inactive. Also, the call in test [21], in test [22] and in [23] was inactive. The AC50 is 9.85 µM (active) in [10] and 36 µM (active) in [19].
